Test results taken from PubChem BioAssay (NCATS).
Results filed as inconclusive are left out. A call without a number means that no potency is given here. Values without a mark were called inactive. Active and inactive are the calls of the source. Calls come from the whole dose curve; as a rule, active = well fitted cell-killing curve with a large enough effect; inconclusive = small, poorly fitted or top-dose-only effect, or effect the other way; inactive = flat fitted curve, though single readings scatter.

system: HeLa; test: Primary qHTS to identify gynecologic anti-cancer compounds using libraries of approved drugs and bioactive compounds (AID 1345084); conditions: Gynecologic cancer cell panel viability, ATPlite luminescence, 48 h; series mostly up to 57.5 µM; note: nearly all actives have a fitted effect of over 55% in size
How it was run: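 Cell viability after 48 h drug treatment, ATPlite luminescence readout; five doses.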

Compound	Potency	activity change, negative = cytotoxicity
CC1(C)CC[C@]2(C(=O)O[C@@H]3O[C@H](CO)[C@@H](O)[C@H](O)[C@H]3O)CC[C@]3(C)C(=CCC4[C@@]5(C)C[C@@H](O)[C@H](O)C(CO)(CO)C5CC[C@]43C)C2[C@@H]1O (stereo partly drawn)	inactive	–
CO[C@@]12CC3[C@@H]([C@@H](O)[C@@H](OC(C)=O)C4[C@](C)(COC(C)=O)CCC[C@]34C)[C@@H](C)C1=CC(=O)O2 (stereo partly drawn)	inactive	–
C[C@]12C=CC(=O)C=C1CC[C@@H]1[C@@H]2[C@@H](O)C[C@@]2(C)[C@H]1CC[C@]2(O)C(=O)COC(=O)CCC(=O)O	inactive	–
CC1CCC2C(C)(C)C(O)CCC2(C)C12Cc1c(O)cc3c(c1O2)C(N)=NC3 (stereo not drawn)	inactive	–
CC12CC34C=CC(=O)C(C)(CCC(=O)O)C3C(CC1C4)O2 (stereo not drawn)	inactive	–
O=C(O)C[C@H]1CCC(=O)[C@@H]1C/C=C\CCOC1OC(CO)C(O)C(O)C1O (stereo partly drawn)	inactive	–
COc1cc(/C=C/CO)ccc1O[C@@H]1O[C@H](CO)[C@@H](O)[C@H](O)[C@H]1O	inactive	–
COc1ccc([C@H]2Cc3cccc(O)c3C(=O)O2)cc1	inactive	–
CC(=O)OC(C)OC(=O)C(C)c1ccc(-c2ccccc2)c(F)c1 (stereo not drawn)	inactive	–
CC1OC(O[C@H]2[C@@H](O)C[C@@]3(C)C([C@H](O)C[C@]4(C)C3CC=C3C5CC(C)(C)CC[C@]5(C(=O)OC5OC(CO)C(O)C(O)C5OC5OCC(OC6OCC(OC7OCC(O)C(O)C7O)C(O)C6O)C(OC6OCC(O)(CO)C6O)C5O)CC[C@]34C)[C@]2(C)CO)C(O)C(O)C1O (stereo partly drawn)	–	2.57% [at 6.55 µM]
C/C=C/C1=CC2=CC(=O)C(C)(O)C(OC(=O)c3c(C)cc(O)cc3O)C2CO1 (stereo not drawn)	inactive	–
c1ccc(C(OC2CCN(CCCc3nn[nH]n3)CC2)c2ccccc2)cc1	inactive	–
N[C@H]1C[C@H]1c1ccc(-c2cccc(O)c2)cc1	inactive	–
NCCOCCOCCNC(=O)Cc1ccc(Nc2nc(NCc3ccc(F)cc3)nc(NCC3CCCCC3)n2)cc1	inactive	–
COc1cc(-c2cccc(O)c2)cc2c1OCO2	inactive	–
CCC[C@@H]1C[C@@H](C(=O)N[C@@H]([C@H]2O[C@H](SC)[C@H](OP(=O)(O)O)[C@@H](O)[C@H]2O)[C@H](C)Cl)N(C)C1	inactive	–
CCCC(N[C@@H](C)C(=O)N1[C@H](C(=O)O)C[C@@H]2CCCC[C@@H]21)C(=O)OCC (stereo partly drawn)	inactive	–
C=CC(C)(C)C12CC3C(=O)NC(Cc4cnc[nH]4)C(=O)N3C1Nc1ccccc12 (stereo not drawn)	inactive	–
CC1OC(OC2C(C)OC(OC3C(OC(=O)/C=C/c4ccc(O)cc4)C(CO)OC(OC4(COC(=O)/C=C/c5ccc(O)cc5)OC(CO)C(O)C4O)C3OC3OCC(O)(CO)C3O)C(O)C2O)C(O)C(O)C1O (stereo not drawn)	–	-8.01% [at 11.6 µM]

Compound	Potency	activity change, negative = cytotoxicity
CC1CCC2(C(=O)OC3OC(COC4OC(CO)C(O)C(O)C4O)C(O)C(O)C3O)CCC3(C)C(=CCC4C5(C)CCC(O)C(C)(C(=O)O)C5CCC43C)C2C1(C)O (stereo not drawn)	–	-4.94% [at 11.6 µM]
CN1Cc2c(N)cccc2C(c2ccccc2)C1 (stereo not drawn)	inactive	–
CC(C)=CC/C=C(/C)[C@H]1CC[C@]2(C)[C@@H]1[C@H](O)CC1[C@@]3(C)CC[C@H](O)C(C)(C)[C@@H]3[C@@H](O[C@@H]3O[C@H](CO)[C@@H](O)[C@H](O)[C@H]3O[C@@H]3O[C@@H](C)[C@H](O)[C@@H](O)[C@H]3O)C[C@]12C (stereo partly drawn)	inactive	–
COc1cc(C2c3cc(O)c(OC)cc3CC(CO)C2CO)ccc1O (stereo not drawn)	inactive	–
CC/C=C\C[C@H]1C(=O)C=C[C@@H]1CCCCCCCC(=O)O	inactive	–
CC1=CCC2C(C)(CO)CCCC2(CO)C1CO (stereo not drawn)	inactive	–
C[C@@H]1O[C@@H](O[C@@H]2[C@@H](O)[C@@H](O)[C@H](O[C@@H]3[C@@H](O)[C@@H](O[C@]4(CO)O[C@H](CO)[C@@H](O)[C@@H]4OC(=O)/C=C/c4ccc(O)cc4)O[C@H](CO)[C@H]3OC(=O)/C=C/c3ccc(O)cc3)O[C@H]2C)[C@H](O)[C@H](O)[C@H]1O	–	11% [at 11.6 µM]
CC(=O)OCC(=O)O[C@@H]1[C@H]2[C@@H](OC(=O)c3ccccc3)[C@@H](C)C[C@]2(O)[C@H](OC(C)=O)C2(C)[C@H]3CC(C)(C)C(=O)[C@@H]3CC1(OC(C)=O)[C@@H]2OC(C)=O (stereo partly drawn)	inactive	–
O=S(=O)(NC1CCNCC1)c1cc(S(=O)(=O)c2ccccc2)ccc1C(F)(F)F	inactive	–
COCC(=O)N1CCc2cc(-c3csc(NC(=O)c4cc(OC)cc(OC)c4)n3)ccc21	inactive	–
CC1(C)OC(=O)C(OCC2CC2)=C1c1ccc(S(C)(=O)=O)cc1	inactive	–
C[C@]12CCC[C@](C)(C(=O)O)C1CCC13C=C(CO)C(CCC12)C3 (stereo partly drawn)	inactive	–
Cc1coc2c1CC1OC1(C)CCC1OC1(C)C2 (stereo not drawn)	inactive	–
C/C=C1\[C@H](O[C@@H]2O[C@H](CO)[C@@H](O)[C@H](O)[C@H]2O)OC=C(C(=O)OC)[C@H]1CC(=O)OC	inactive	–
C=CCc1ccc(O[C@@H]2O[C@H](CO[C@@H]3O[C@H](CO)[C@@H](O)[C@H](O)[C@H]3O)[C@@H](O)[C@H](O)[C@H]2O)c(O)c1	inactive	–
C=C1CCC2C(C)(C(=O)O)CC(O)CC2(C)C1CC/C(C)=C/C(=O)O (stereo not drawn)	inactive	–
O=C(NC[C@H](O)CN1CCc2ccccc2C1)c1cc(NC2COC2)ncn1	inactive	–
Nc1ncnc2c1ncn2[C@H]1CCCO1	inactive	–
CC1(C)CCCC2(C)C3=C(C(=O)OC3O)C(O)CC12 (stereo not drawn)	inactive	–
